The text below walks through data of PubChem BioAssay (NCI).

The structures appear in SMILES notation. About 83,000 compounds went through this panel and 20% of them were active in at least one assay; those are over-represented in the sample as a whole.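 Cell lines were cultured in 96-well plates, exposed to a single compound concentration, and assessed for percent growth 48 hours later.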 A number with no mark means an inactive call. The source made the active and inactive calls. Rule for the calls: active = growth percent below 10; inactive = the rest.

Some test systems named below: NCI-H23 lung; NCI-H226 lung; NCI-H322M lung; HOP-62 NSCLC; NCI-H460 lung; NCI-H522 lung; A549/ATCC NSCLC; 786-0 renal; COLO 205 colon; DU-145 prostate; K-562 leukemia; MALME-3M melanoma; MDA-MB-231 breast; RXF 393 renal; SF-268 CNS; SF-295 CNS; SF-539 CNS; UACC-257 melanoma; M14 melanoma; HOP-92 NSCLC.
Common to all, as to experiment: NCI-60 one-dose screen, 48 h (100 = growth as untreated, 0 = no growth, -100 = all killed)
What all share (conditions): 10 µM unless noted

As to `CCCCCCCCNc1ncnc2c1ncn2Cc1nnc2c3ccccc3c(Cl)nn12`, the growth was 59.6% in the test on NCI-H23 lung; 39.9% in the test on NCI-H226 lung; 77.8% in the test on NCI-H322M lung; 54.3% in the test on HOP-62 NSCLC; 53.3% with NCI-H460 lung; 52.9% with NCI-H522 lung. Also, the growth is 73.1% in the test with A549/ATCC NSCLC; 47.7% in the test on 786-0 renal; 65.5% in the test on COLO 205 colon; 49% in the test on DU-145 prostate; 14.8% in the test on K-562 leukemia; 69.9% in the test on MALME-3M melanoma. The growth with MDA-MB-231 breast was 55.4%; in the test with RXF 393 renal it was 36.1%; in the test on SF-268 CNS, 35.5%; in the test with SF-295 CNS, 61.8%; with SF-539 CNS, 49.9%; in the test on UACC-257 melanoma it was 46.9%. In addition, in the test on M14 melanoma, the growth was 34.5%.

In the case of `CCOC(=O)c1c(C)c2c(n1Cc1ccccc1)CSc1cc(C#N)c(=O)[nH]c1-2`, the growth with NCI-H23 lung was 72.6% [100 µM]; in the test with NCI-H322M lung, 78.6% [100 µM]; in the test on HOP-62 NSCLC, 58.7% [100 µM]; with NCI-H460 lung, 67% [100 µM]; in the test with HOP-92 NSCLC, -18.5% [100 µM] (active); in the test with NCI-H522 lung, 87% [100 µM]. Moreover, the growth in the test with A549/ATCC NSCLC is 75.1% [100 µM]; with 786-0 renal, 19.8% [100 µM]; in the test on COLO 205 colon it was 60.4% [100 µM]; in the test on DU-145 prostate it was 83.9% [100 µM]; in the test with K-562 leukemia, 75.5% [100 µM]; with MALME-3M melanoma, 55% [100 µM]. Further, the growth in the test with MDA-MB-231 breast is 54.8% [100 µM]; with RXF 393 renal, 26.6% [100 µM]; with SF-268 CNS, 67.5% [100 µM]; in the test on SF-295 CNS, 43.6% [100 µM]; with SF-539 CNS it was 52.6% [100 µM]; in the test on UACC-257 melanoma it was 121% [100 µM]. In the test with M14 melanoma, the growth was 90.4% [100 µM].

Turning to `CCOC(=O)c1cc(C(=O)c2cc(OC)cc(OC)c2)n2ncccc12`, the growth in the test with NCI-H23 lung was 45.8%; in the test on NCI-H322M lung, 72.5%; in the test with HOP-62 NSCLC, 30.7%; with NCI-H460 lung, 14.7%; with HOP-92 NSCLC, 47.1%; in the test on NCI-H522 lung it was 25.4%. The growth in the test with A549/ATCC NSCLC was 35.3%; in the test on 786-0 renal it was 34.2%; with COLO 205 colon, -13.2% (active); with DU-145 prostate, 37.4%; in the test on K-562 leukemia, 17.8%; in the test on MALME-3M melanoma it was 47.1%. In addition, the growth was 54.5% in the test with MDA-MB-231 breast; 35.9% with RXF 393 renal; 44.3% in the test on SF-268 CNS; 28.2% in the test with SF-295 CNS; 20% in the test on SF-539 CNS; 37.6% with UACC-257 melanoma. In addition, in the test with M14 melanoma, the growth is -15.7% (active).

Consider `O=C1Nc2ccccc2/C1=C/c1cccn1CCCCCCn1c2ccccc2c(=O)c2ccccc21`, for which the growth with NCI-H23 lung is 73.6%; with NCI-H322M lung, 97.9%; in the test on HOP-62 NSCLC it was 63.2%; in the test on NCI-H460 lung, 90.7%; in the test with HOP-92 NSCLC, 56.4%; in the test on NCI-H522 lung it was 66%. The growth in the test on A549/ATCC NSCLC is 87.9%; in the test on 786-0 renal, 103%; in the test on COLO 205 colon it was 50.5%; in the test on DU-145 prostate, 94%; with K-562 leukemia it was 66.6%; in the test on MALME-3M melanoma, 90.7%. Besides, the growth in the test on MDA-MB-231 breast was 75.4%; with RXF 393 renal, 99.2%; in the test on SF-268 CNS, 87%; in the test on SF-295 CNS, 97.2%; in the test on SF-539 CNS, 100%; with UACC-257 melanoma, 110%. Moreover, in the test on M14 melanoma, the growth is 78.2%.

With `C=C(C)[C@@H]1CC[C@]2(C(=O)NC(C)=O)CC[C@]3(C)[C@H](CC[C@@H]4[C@@]5(C)CCCNC(C)(C)[C@@H]5CC[C@]43C)[C@@H]12`, the growth is 59.7% with NCI-H23 lung; 63.3% with NCI-H322M lung; 56.4% in the test with HOP-62 NSCLC; -84.2% (active) in the test on NCI-H460 lung; 56.4% in the test with HOP-92 NSCLC; -46.7% (active) in the test on NCI-H522 lung. Further, the growth was 26.8% in the test with A549/ATCC NSCLC; 59.4% in the test on 786-0 renal; 24.8% in the test on DU-145 prostate; 3% (active) in the test with K-562 leukemia; -83.3% (active) with MALME-3M melanoma; 23.7% with MDA-MB-231 breast. For the same molecule, the growth in the test on RXF 393 renal was 25.2%; with SF-268 CNS, 60.5%; in the test with SF-295 CNS, 77.6%; in the test with SF-539 CNS it was -79.6% (active); in the test on UACC-257 melanoma, -64.5% (active); in the test with M14 melanoma, -65.3% (active).

As for `O=C1CCc2c(sc3[nH]c(=S)n(-c4cc(C(F)(F)F)cc(C(F)(F)F)c4)c(=O)c23)C1`, the growth in the test on NCI-H23 lung is -10.7% (active); in the test with NCI-H322M lung, 9.28% (active); in the test on HOP-62 NSCLC, -27.1% (active); in the test with NCI-H460 lung it was 5% (active); in the test on HOP-92 NSCLC it was -61.8% (active); in the test with NCI-H522 lung it was -46.6% (active). The growth in the test with A549/ATCC NSCLC is 5.85% (active); with 786-0 renal it was 18.1%; in the test with COLO 205 colon it was -80% (active); in the test on DU-145 prostate it was 25.2%; with K-562 leukemia, 22.5%; in the test with MALME-3M melanoma, -16.7% (active). The growth with MDA-MB-231 breast was -42.5% (active); in the test with RXF 393 renal, -3.65% (active); with SF-268 CNS it was 19.3%; with SF-295 CNS, -21.8% (active); in the test on SF-539 CNS, -51.1% (active); in the test with UACC-257 melanoma, -25.4% (active). For the same molecule, in the test on M14 melanoma, the growth was 23.6%.

Consider `[2H]C([2H])([2H])Oc1c(F)cccc1/C=C/C(=O)/C=C(O)/C=C/c1cccc(F)c1OC([2H])([2H])[2H]`, for which the growth is 86.1% in the test on NCI-H23 lung; 108% in the test with NCI-H226 lung; 102% with NCI-H322M lung; 110% in the test on HOP-62 NSCLC; 99.1% with NCI-H460 lung; 87.4% in the test on NCI-H522 lung. Further, the growth in the test on A549/ATCC NSCLC is 90.9%; in the test on 786-0 renal, 103%; in the test on COLO 205 colon, 114%; with DU-145 prostate, 103%; in the test on K-562 leukemia it was 107%; in the test with MALME-3M melanoma, 100%. Besides, the growth in the test on MDA-MB-231 breast is 109%; in the test on RXF 393 renal, 106%; with SF-268 CNS, 90.5%; with SF-295 CNS, 102%; in the test on SF-539 CNS it was 101%; in the test with UACC-257 melanoma, 82.7%. Also, the growth with M14 melanoma is 92.9%.

As to `COc1cccc2cc(N(C)c3ncnc4ccccc34)ccc12`, the growth with NCI-H23 lung is 15.5%; in the test with NCI-H322M lung it was 48%; in the test with HOP-62 NSCLC it was 23.3%; with NCI-H460 lung, 4.58% (active); in the test with HOP-92 NSCLC it was 28.1%; with NCI-H522 lung it was -9.69% (active). Also, the growth was 13.5% with A549/ATCC NSCLC; 29.5% in the test with 786-0 renal; -13.8% (active) in the test with COLO 205 colon; 10.3% with DU-145 prostate; 9.92% (active) with K-562 leukemia; 39.4% in the test with MALME-3M melanoma. The growth was 31.3% with MDA-MB-231 breast; 25.9% with RXF 393 renal; 30.2% in the test on SF-268 CNS; 11% in the test on SF-295 CNS; -28.5% (active) in the test on SF-539 CNS; 25.3% in the test with UACC-257 melanoma. The growth with M14 melanoma is 14.3%.
